Screening results deposited in PubChem BioAssay by National Center for Advancing Translational Sciences (NCATS).
G9a inh – qHTS Assay for Inhibitors of Histone Lysine Methyltransferase G9a | Histone-lysine N-methyltransferase EHMT2 (Homo sapiens), Q96KQ7 | G9a H3K9 monomethylation, AlphaScreen, 2 h | Potency, µM (doses to about 102 µM), without a hit: top-dose activity, negative = inhibition, actives largely listed as inhibitors | actives 8.8% (n = 350,000); note: % is set by controls: 0 for no effect and ±100 for the full control effect; nearly all actives have a fitted effect of over 75% in size
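Readings reflect AlphaScreen signal from monomethyl-H3K9 antibody detection. HMT at 20 nM; substrate b-H3K9 500 nM; cofactor SAM 20 uM; 2 h RT reaction; compounds tested as titrations in qHTS with 15 min preincubation.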
PLK1 PBD block – qHTS for Inhibitors of PLK1-PDB (polo-like kinase 1 - polo-box domain): Primary Screen; Serine/threonine-protein kinase PLK1 (Homo sapiens), P53350; Plk1 PBD binding of FITC phosphopeptide, fluorescence polarization; Potency, µM, inactives show max response, negative = inhibition, actives largely listed as inhibitors; actives 2.8% (n = 360,000); AID 720504, 2013; note: series mostly up to about 57 µM; % is set by controls: 0 for no effect and ±100 for the full control effect; nearly all actives have a fitted effect of over 65% in size
Target sequence (P53350 whole entry, looked up, the tested form may be a part): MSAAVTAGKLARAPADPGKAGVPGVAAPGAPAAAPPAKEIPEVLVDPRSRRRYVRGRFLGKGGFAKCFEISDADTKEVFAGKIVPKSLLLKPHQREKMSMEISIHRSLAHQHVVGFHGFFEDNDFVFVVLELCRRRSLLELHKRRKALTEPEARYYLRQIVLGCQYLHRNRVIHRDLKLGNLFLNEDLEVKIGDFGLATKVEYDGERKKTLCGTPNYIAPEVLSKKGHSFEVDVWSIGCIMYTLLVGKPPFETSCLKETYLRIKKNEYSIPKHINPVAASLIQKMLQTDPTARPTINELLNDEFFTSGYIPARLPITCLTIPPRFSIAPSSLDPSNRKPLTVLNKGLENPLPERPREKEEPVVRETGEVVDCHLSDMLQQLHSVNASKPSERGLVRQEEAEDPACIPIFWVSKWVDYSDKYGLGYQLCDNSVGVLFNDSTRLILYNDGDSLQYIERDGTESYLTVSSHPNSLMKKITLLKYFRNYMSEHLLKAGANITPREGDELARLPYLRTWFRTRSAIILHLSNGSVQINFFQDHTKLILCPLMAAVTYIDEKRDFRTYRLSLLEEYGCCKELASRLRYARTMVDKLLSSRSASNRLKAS
JMJD2A Tudor inh – qHTS Assay for Inhibitors of JMJD2A-Tudor Domain. Lysine-specific demethylase 4A (Homo sapiens), O75164. AlphaScreen JMJD2A-Tudor / H3K4me3 peptide binding. Potency, µM (highest dose often 114 µM), for inactives: at the highest dose activity change, negative = inhibition, actives largely listed as inhibitors. actives 4.4% (n = 390,000); note: % is set by controls: 0 for no effect and ±100 for the full control effect; nearly all actives have a fitted effect of over 50% in size
VDR inh – Inhibitors of the vitamin D receptor (VDR): qHTS. VDR-SRC2-3 peptide fluorescence polarization, 2 h. Vitamin D3 receptor (Homo sapiens), P11473. AID 504847, 2011. actives 0.93% (n = 400,000). Potency, µM, inactives show max response, negative = inhibition, usual class: inhibitors; note: % is set by controls: 0 for no effect and ±100 for the full control effect
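Measured by FP: displacement of SRC2-3 coactivator peptide from VDR by library compounds, following a two-hour ambient incubation.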
BAZ2B block – qHTS Assay for Inhibitors of BAZ2B; AlphaScreen BAZ2B-H3K14Ac peptide displacement; Potency, µM (series often up to 114 µM), for inactives: top-dose activity change, negative = inhibition, actives largely listed as inhibitors; actives 4.4% (n = 360,000); AID 504333, 2011; note: % is set by controls: 0 for no effect and ±100 for the full control effect; nearly all actives have a fitted effect of over 60% in size
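AlphaScreen luminescence quantifies BAZ2B engagement of H3K14Ac peptide; the protein and biotinylated peptide are both at 50 nM final, buffer PBS pH 7.4 with 0.01% Tween-20, all steps at room temperature.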
HP1b chromo inh – HTS for Inhibitors of HP1-beta Chromodomain Interactions with Methylated Histone Tails | Chromobox protein homolog 1 (Homo sapiens), P83916 | AlphaScreen HP1-beta / biotin-H3K9me3 peptide binding | Potency, µM (doses to about 114 µM), for the others: top-dose activity change, negative = inhibition, actives largely listed as inhibitors | actives 0.56% (n = 390,000); note: nearly all actives have a fitted effect of over 70% in size
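Compound inhibition of the preformed complex between 50 nM HP1-beta and 50 nM biotinylated H3K9me3 peptide was read by AlphaScreen. Buffer was PBS pH 7.4 with 0.01% Tween-20. Incubations ran 30 min at room temperature, with 10 ug/mL donor/acceptor beads.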
An asterisk follows results filed as active; ? = inconclusive; nt = no result shown; [ ] = another dose, or the depositor's remark. Only some compounds are listed: those with a hit (about 11% of all), similar ones and a draw of the others. Calls come from the whole dose curve; as a rule, active = well fitted curve in the direction sought with a large enough effect; inconclusive = small, poorly fitted or top-dose-only effect, or another doubt; inactive = no such curve, though single readings can be large; an effect the other way counts as inactive or inconclusive. Potency is the fitted concentration of half-maximal effect.

SMILES	G9a inh	PLK1 PBD block	JMJD2A Tudor inh	VDR inh	BAZ2B block	HP1b chromo inh
Cc1ccc(Cl)cc1NC(=O)CCn1c(=O)c2cccn2c2cccnc21	4%[59 µM]	nt	-1%	11%	1%	54%
CCOc1ccc(C(=O)CCN2CCCCC2)cc1	8.9µM*	?	5%	?	39%	53%
O=C(Nc1ccccc1F)C1CCN(S(=O)(=O)c2cccc3nonc23)CC1	-8%	-4%	-10%	-7%	-7%	7%
Cc1cc(=O)[nH]c(SCC(=O)Nc2ncc(S(=O)(=O)c3ccc([N+](=O)[O-])cc3)s2)n1	45µM*	-27%	-25%	7%	-13%	?
CC1=C(C(=O)N(C)C)C(c2ccc(C)s2)NC(=S)N1 (stereo not drawn)	?	-7%	5%	0%	4%	50%
Cc1ccsc1CN(C)CC(=O)N(C)CC(=O)Nc1c(Cl)cccc1Cl	nt	-5%	nt	nt	nt	nt
COc1cc(C(c2c(C(=O)O)[nH]c3ccccc23)c2c(C(=O)O)[nH]c3ccccc23)ccc1OCc1ccccc1	18%[0.501 µM]	8.4µM*	?	11%	4%	?
CCN(CC)c1ccc(C(=O)NNC(=O)Cn2c(=O)cnc3ccccc32)cc1	nt	-1%	nt	nt	nt	nt
Cc1nn(C)cc1CN(C)C(=O)c1cc(COc2ccc(F)cc2F)on1	7%	0%	-8%	12%	1%	5%
C=CCn1c(-c2cc(Cl)ccc2OC)n[nH]c1=S	1.6µM*	-15%	7.9µM*	6%	1%	8%
CCOC(=O)[C@]12CCC=C1N(Cc1ccccc1)C(=O)[C@H](CC(=O)NCc1ccccc1)C2	nt	-5%	nt	nt	nt	nt
Cn1ncc(Cl)c1C(=O)N1CCN(C23CC4CC(CC(C4)C2)C3)CC1	nt	-15%	89µM*	-25%	-8%	4%
COc1ccc(NC(=O)c2ccc3c(=O)n4nc(Nc5cc(C)ccc5C)sc4nc3c2)cc1	7%[59 µM]	nt	-16%	5%	-9%	43%
O=C(/C=C/c1ccccc1)CC(=O)c1ccccc1O	16µM*	-5%	25µM*	-6%	?	-24%
O=C(c1c(Cl)cccc1Cl)N1CCN(c2ncccn2)CC1	-9%	-1%	-4%	10%	-3%	31%
Cc1ccc(N=Cc2nc(-c3ccco3)oc2O)cc1	1%[59 µM]	-2%	?	21%	nt	-11%
CC1CCCCN1C(=O)COC(=O)c1cccc(NS(=O)(=O)c2ccccc2)c1 (stereo not drawn)	56µM*	5%	-10%	10%	-12%	16%
NC(=O)CC[C@@H]1NC(=O)[C@@H]2CCCN2C(=O)c2cc([N+](=O)[O-])cc(I)c2NCCC[C@@H](C(N)=O)NC1=O	45µM*	-5%	-18%	-11%	-11%	54%
Cc1ccc(-c2cc(C(=O)NCCc3ccccc3)c3ccccc3n2)cc1C	1%[59 µM]	nt	-6%	-2%	6%	21%
COc1ccc(NC(=O)CCC(=O)NCCO)cc1	?	3%	2%	-2%	?	63%
Cc1ccc(-c2onc3ccc(C(=O)O)cc23)cc1	40µM*	-10%	-21%	-7%	-20%	28%
NC(=O)c1c(NC(=O)Cc2ccccc2)sc2c1CCN(Cc1ccccc1)C2	-7%	4%	3%	-14%	-1%	46%
Cc1[nH]n(-c2ccccc2)c(=O)c1/C=N/NC(=O)C(C)C	-38%	4%	79µM*	-9%	32µM*	72%
COc1ccc(C(=O)CCN2CCCCCC2)cc1	8.9µM*	16µM*	-8%	28µM*	-7%	25%
CC(C)CC(=O)Nc1ncc([N+](=O)[O-])s1	nt	11µM*	-34%	-26%	-14%	-32%
SMILES	G9a inh	PLK1 PBD block	JMJD2A Tudor inh	VDR inh	BAZ2B block	HP1b chromo inh
O=C(Nc1ccc(C(F)(F)F)cc1)C(Cc1ccccc1)n1cccc1 (stereo not drawn)	10%[59 µM]	nt	13%	-11%	1%	31%
Cc1n[nH]c(=O)nc1Nc1ccc(O)cc1	79µM*	-12%	-13%	-3%	9%	11%
CCOC(=O)C1CCN(Cc2ccc(C(=O)OC)cc2)CC1	?	-4%	5.6µM*	13%	50µM*	-26%
CN(C)c1ccc(CNC(=O)c2ccc3c(c2)N(C)C(=O)C2CCCCN32)cc1 (stereo not drawn)	18µM*	nt	45µM*	14%	45µM*	-2%[57 µM]
O=C(N/N=C/c1ccc(COc2ccc(Br)cc2)o1)c1ccco1	-4%[59 µM]	5%	-11%	-8%	-4%	14%
COc1ccccc1-c1nc(SCc2ccccn2)n[nH]1	50µM*	-17%	-14%	2%	10%	17%
Cn1c(N)c(S(=O)(=O)NCc2ccc(F)cc2)c(=O)n(C)c1=O	12%	2%	-10%	0%	-3%	9%
COc1ccc(N2CCN(C(c3ccccc3)c3nnc(-c4ccccc4Cl)o3)CC2)cc1 (stereo not drawn)	13µM*	nt	50µM*	3%	40µM*	?
Cc1cc(C)c[n+](-c2nc3ccccc3nc2C(=C=[N-])C#N)c1	3%	-1%	-6%	36%	-6%	34%
CC1(C)CC(=O)C(/C=N/c2ncccc2C(=O)O)=C(O)C1	50µM*	-11%	0%	-10%	6%	44%
COc1ccc(S(=O)(=O)c2ccc(OC)cc2)cc1	-6%[59 µM]	-14%	3%	8%	8%	27%
COCCSc1ccccc1C(=O)Nc1cc(C)on1	1.1µM*	?	-19%	-5%	?	?
Cc1c(C)n(C)c2ccc(C(=O)N3CCN(c4ccccn4)CC3)cc12	?	-5%	?	14%	?	-17%
CN(C)c1ccc(-c2n[nH]c(=S)n2-c2ccccc2)cc1	1.8µM*	-1%	7.9µM*	-4%	-14%	-14%
CCOC(=O)CSc1nc(N)c(C#N)c(-c2ccc(OC)cc2)c1C#N	50µM*	-20%	6%	-6%	7%	58%
CC(NC(=O)COc1ccc([N+](=O)[O-])cc1)c1ccccc1 (stereo not drawn)	-19%	12µM*	?	-14%	-17%	7%
CCOc1cc(/C=N/NC(=O)Cc2ccc(C(F)(F)F)cc2[N+](=O)[O-])ccc1O	?	-8%	3%	-10%	-9%	13%
OCCNCc1cccc(OCc2ccc(Cl)cc2)c1	-12%	7%	-8%	14%	-13%	37%
